RmlC RmlD mix – RmlC/RmlD inhibition, mixture screen. RmlC/RmlD coupled enzyme inhibition, 384-well mixture HTS. inhibition, % at 5.5 µM. 110,000 compounds, 0.39% hits; in the data active = inhibition above about 30%, passing the limit was not always enough
HIV RNase H inh – blocks HIV-1 RNase H cleavage of RNA/DNA duplex; P04585; 65,000 compounds, 1.9% hits; RT-RNase H RNA/DNA duplex cleavage, fluorescence; inhibition, % at 10 µM; in the data active = inhibition above about 50%
* = called active by the depositor; . = no result shown; ! = a repeat was not active. Shown is part of a subset that was picked to be rich in hits.

SMILES	RmlC RmlD mix	HIV RNase H inh
Cc1ccc2oc(-c3ccc(NC(=O)c4ccc5c(c4)OCO5)cc3)nc2c1	-34.9	64.4*
CCOC(=O)c1sc(NC(C)=O)c(C(=O)OCC)c1C	6.7	-3.5
Nc1ccc2nn(-c3cccc4ccccc34)nc2c1	-179.9	10.7
C=CCn1c(=O)[nH]c2cc(C(=O)N3CCN(c4ccc(C(C)=O)cc4)CC3)ccc2c1=O	.	34.8
CSc1nnc(-c2cccc(C)c2)n1N	3.9	.
COc1ccccc1C(CC(N)=O)c1ccco1 (stereo not drawn)	5.5	.
COC(=O)CSC1=C(C#N)C(c2ccc(C(C)C)cc2)CC(=O)N1 (stereo not drawn)	-14.4	-8.7
CCc1ccc(N2CSC3=C(C#N)C(c4cccs4)CC(=O)N3C2)cc1 (stereo not drawn)	9.2	54.2*
CCN(C(=O)c1coc(=O)c(Br)c1)c1ccc2c(c1)OCO2	123.8*	2.4
Cn1c(C(=O)N2CCN(C(=O)c3ccco3)CC2)cc2c(=O)n3ccccc3nc21	96.4*	-0.6
CCC/C=C(\CCC)C(NC(=O)c1ccc(C(=O)OC)cc1)c1ccc(C(=O)OC)cc1 (stereo not drawn)	3.3	.
CC(=O)n1c2ccccc2c2c1c1ccccc1n2C	-22.0	57.0*
CC(C)C(=O)Nc1ccc(NC(=O)c2cccc(F)c2)cn1	0.7	-18.6
O=c1c2ccccc2sn1-c1ccc(S(=O)(=O)N2CCCCC2)cc1	12.3	95.1*
COc1ccc(C(=O)Nc2cc(OC)nc(OC)n2)cc1	4.8	.
Cc1csc(SCC(=O)Nc2ncc(Cl)c(C)c2Cl)n1	0.6	.
CCCCN1Cc2cc(C(=O)c3cc(OC)ccc3O)cnc2NC1=O	5.3	.
COc1ccc(CCNC(=O)COC(=O)c2ccco2)cc1OC	6.9	-5.8
O=C(CCSc1ccc(Cl)cc1)NC12CC3CC(CC(C3)C1)C2	-10.9	.
COc1cc(C2C3=C(CC(C)(C)CC3=O)Nc3c2c(=O)[nH]c(=O)n3Cc2ccccc2)ccc1O (stereo not drawn)	.	67.5*!
CCOC(=O)c1sc(=S)n(-c2cc(F)ccc2F)c1N	-9.4	72.0*
COc1cc(C(=S)N2CCCC2)cc(Cl)c1O	-18.4	70.9*
Cc1ccc(N2CSC3=C(C#N)C(c4cccs4)CC(=O)N3C2)cc1 (stereo not drawn)	6.3	.
Cc1ccc(C(=O)N/C(=C\c2ccco2)C(=O)NCCCn2ccnc2)cc1C	-5.9	.
COC(=O)CON1C(=O)c2ccccc2C1=O	-16.3	.
SMILES	RmlC RmlD mix	HIV RNase H inh
COc1ccc(N2CCN(Cc3cc(=O)oc4c3ccc3ccccc34)CC2)cc1	.	54.4*
COC(=O)C1=C[C@@H](C(=O)OC)[C@@H]2C3=C(C(=O)[C@@]2(C)NC(=O)c2ccccc2)[C@H](c2ccccc2)[C@@H]2C(=O)NC(=O)[C@@H]2[C@@H]3C1	-11.4	.
CSc1ccccc1NS(=O)(=O)c1ccccc1	2.1	-62.1
COc1ccc(-c2nc(C#N)c(NCCCN3CCOCC3)o2)cc1	.	-3.8
CCN(CC)C(=O)CC(c1cc(OC)c(OC)c(OC)c1)c1c(OC)cc(OC)c2c(-c3ccccc3)cc(=O)oc12 (stereo not drawn)	5.0	.
CSc1nc(C)cc(-c2cc(C(=O)Nc3ccccc3)on2)n1	9.2	.
O=C(NCc1ccco1)c1sc(=S)n2c1[nH]c(=O)c1ccccc12	15.9	58.2*
N#CC1=C2SCN(c3ccc(F)cc3)CN2C(=O)CC1c1cccc(F)c1 (stereo not drawn)	6.0	51.3*
COC(=O)C1=CNC=C(C(=O)OC)C1c1ccc(Cl)cc1	-24.1	-27.0
COc1ccc(C2CC(=O)N3CN(c4ccc(C)c(Cl)c4)CSC3=C2C#N)cc1OC (stereo not drawn)	-11.2	18.1
CC1=C(C#N)C(c2ccoc2)C(C(=O)OCc2ccccc2)=C(N)S1 (stereo not drawn)	3.4	-46.6
CCNC(=O)CC1C(=O)N(c2ccc(F)cc2)C(=O)N1Cc1ccccn1 (stereo not drawn)	6.7	-14.6
Cc1cc(C)cc(NC(=O)C2CCCN(c3nccc(C)n3)C2)c1 (stereo not drawn)	8.0	-5.2
CCOC(=O)c1sc2nc(N3CCOCC3)c3c(c2c1N)CC(C)(C)N(C)C3	22.6	.
COC(=O)c1sc(=S)sc1C(=O)OC	-1.3	52.4*
O=C1CC(Sc2nnc(-c3ccccc3O)o2)C(=O)N1c1ccccc1 (stereo not drawn)	.	54.9*
COC(=O)c1sc2nc(N3CCCCC3)c3c(c2c1N)CC(C)(C)N(C)C3	37.2*	-5.3
CCCCOc1ccc(-c2c(C#N)c(N)nc(SCC(N)=O)c2C#N)cc1	3.9	62.7*
COc1cccc(-c2cc(C(=O)Nc3ccccc3SC)no2)c1	-10.9	9.5
CCCCc1ccc(-c2nc(NC(=O)C3C4CCC(O4)C3C(=O)O)sc2C)cc1 (stereo not drawn)	-6.3	.
O=C(NCC1CCCO1)c1coc2nc3ccccc3nc12 (stereo not drawn)	29.0	13.5
CN(C)c1ccc(C(c2nnnn2C2CCCCC2)N2CCN(C(=O)c3ccco3)CC2)cc1 (stereo not drawn)	.	4.8
COc1cc(/C=C(\NC(=O)c2ccccc2)C(=O)Nc2cccc(O)c2)c([N+](=O)[O-])cc1OC	-10.1	.
Cc1oc(C)c2c(=O)ccc3c(c12)OC(N)=C(C#N)C3c1ccccc1 (stereo not drawn)	-8.7	-4.6
NC(=O)c1c(NC(=O)c2cccs2)sc2c1CCCCCC2	-1.8	57.3*
SMILES	RmlC RmlD mix	HIV RNase H inh
CCOC(=O)C1=C(C)NC(=O)NC1C(C)C (stereo not drawn)	-18.2	.
C=CCn1cnc2c(c1=O)c1nc3ccccc3nc1n2-c1ccc(Cl)cc1	.	-1.9
COc1cccc(C(=O)N/N=C/c2cn[nH]c2-c2ccc(OC)cc2OC)c1	6.8	.
O=C(CN1C(=O)C2CC=CCC2C1=O)OCCN1C(=O)c2ccccc2C1=O (stereo not drawn)	0.1	-45.1
COc1ccc(OCCOC(=O)c2ccc(-n3cnnn3)cc2)cc1	-6.7	.
CCc1c(C2(O)CCCCC2)[nH]c2ccc(C#N)cc12	-14.7	.
O=C(NCCO)c1nc(NCCO)c2ccccc2n1	6.5	-14.6
COc1ccc(Cn2c3nc4ccccc4nc3c3c(=O)n(Cc4ccco4)c(C)nc32)cc1	.	61.7*
CCOC(=O)CSC1=C(C#N)C(c2ccc(C)cc2)C2=C(CCCC2=O)N1 (stereo not drawn)	3.3	-3.6
CSc1nc(C)cc(-n2ccc(=O)[nH]c2=O)n1	3.6	6.2
NS(=O)(=O)c1ccc(CCNC(=O)C2Cc3ccccc3CN2C(=O)c2ccco2)cc1 (stereo not drawn)	7.9	.
Cc1ccc(/C=c2\sc3nc(-c4ccccc4Br)nn3c2=O)o1	.	50.7*
COCCNc1cc(C)nc2c3c(C)cc(C)nc3nn12	58.1*	-8.6
Fc1ccc(-c2nnc3sc(C4COc5ccccc5O4)nn23)cc1 (stereo not drawn)	-27.8	-15.3
Cc1cc(C)nc(NC(=O)CSc2nc3ccccc3o2)n1	-3.7	.
COc1ccc(S(=O)(=O)c2c(N)n(Cc3ccco3)c3nc4ccccc4nc23)cc1	.	47.2
O=C(Nc1nc(-c2ccccc2)cs1)c1ccc(Br)o1	11.5	66.2*
O=C(CSc1nnc(-c2ccc(Cl)cc2)o1)N1CCN(c2ccccc2)CC1	.	50.0*
Cc1cccc2cc(C#N)c(NCCNS(=O)(=O)c3ccc4c(c3)OCCO4)nc12	-11.7	-1.1
CN(C)c1ccc(NC(=O)CSc2nc3c(c(=O)[nH]2)CCCC3)cc1	21.2	-1.6
CCCCCCc1cc2cc(-c3nnc(-c4ccccc4O)o3)c(=O)oc2cc1O	162.2*	46.2
COC(=O)NCc1cccc(CNC(=O)OC)c1	3.7	-41.8

From PubChem BioAssay
